Some test systems named below: NCI-H23 lung; NCI-H322M lung; HOP-62 NSCLC; NCI-H460 lung; HOP-92 NSCLC; NCI-H522 lung; A549/ATCC NSCLC; 786-0 renal; COLO 205 colon; DU-145 prostate; K-562 leukemia; MALME-3M melanoma; MDA-MB-231 breast; RXF 393 renal; SF-268 CNS; SF-295 CNS; SF-539 CNS; UACC-257 melanoma; M14 melanoma; HCT-15 colon.
Test in all cases: NCI-60 one-dose screen, 48 h (100 = growth as untreated, 0 = no growth, -100 = all killed)
What all share (conditions): 10 µM unless noted

Each structure is given as a SMILES string. This is part of a sample that, as a whole, favours compounds with a hit. Of some 83,000 tested, about 20% had one in any assay.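 Testing used 96-well plates and a 48-hour single-concentration exposure. Example: -40 means 40% of the starting cells died.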 A number with no mark means an inactive call. Calls of active or inactive are those of the source. Rule for the calls: active = growth percent below 10; inactive = the rest.

With `CC(C)C[C@H](C(=O)N[C@@H](C)C(N)=O)N1CC=CCN(O)S1(=O)=O`, the growth is 110% [5 µM] in the experiment with NCI-H23 lung; 135% [5 µM] with NCI-H322M lung; 102% [5 µM] in the experiment on HOP-62 NSCLC; 112% [5 µM] in the experiment on NCI-H460 lung; 116% [5 µM] with HOP-92 NSCLC; 91.7% [5 µM] in the experiment on NCI-H522 lung. For the same compound, the growth in the experiment on A549/ATCC NSCLC is 102% [5 µM]; with 786-0 renal, 105% [5 µM]; with COLO 205 colon, 105% [5 µM]; in the experiment with DU-145 prostate, 128% [5 µM]; with K-562 leukemia, 117% [5 µM]; in the experiment with MALME-3M melanoma it was 148% [5 µM]. In addition, the growth in the experiment on MDA-MB-231 breast was 98.3% [5 µM]; in the experiment on RXF 393 renal it was 119% [5 µM]; in the experiment with SF-268 CNS, 108% [5 µM]; in the experiment with SF-295 CNS it was 128% [5 µM]; in the experiment with SF-539 CNS, 104% [5 µM]; in the experiment on UACC-257 melanoma, 85.6% [5 µM]. Besides, the growth was 108% [5 µM] in the experiment with M14 melanoma and 102% [5 µM] in the experiment on HCT-15 colon.
For `O=C(CN1C=NC2C(N3CCOCC3)=NC=NC21)c1ccc(Br)cc1` (stereo not given), the growth in the experiment with NCI-H23 lung was 99.2%; with NCI-H322M lung, 97.2%; in the experiment on HOP-62 NSCLC it was 103%; with NCI-H460 lung, 99.9%; in the experiment with HOP-92 NSCLC, 106%; in the experiment on NCI-H522 lung, 87.2%. The growth is 103% with A549/ATCC NSCLC; 103% in the experiment on 786-0 renal; 112% in the experiment on COLO 205 colon; 107% with DU-145 prostate; 106% with K-562 leukemia; 104% in the experiment on MALME-3M melanoma. In addition, the growth with MDA-MB-231 breast was 105%; with RXF 393 renal, 103%; with SF-268 CNS, 98.9%; in the experiment on SF-295 CNS, 97.9%; in the experiment with SF-539 CNS, 100%; with UACC-257 melanoma, 105%. The growth in the experiment on M14 melanoma was 107%; in the experiment on HCT-15 colon it was 101%.
Regarding `Cc1nc2ccccc2c(/C=C/c2ccc(F)cc2)c1C(N)=O`, the growth in the experiment on NCI-H23 lung was 101%; with NCI-H322M lung, 110%; in the experiment on HOP-62 NSCLC it was 95.2%; in the experiment with NCI-H460 lung, 108%; with HOP-92 NSCLC it was 105%; in the experiment on NCI-H522 lung, 94.3%. Besides, the growth was 97.7% in the experiment with A549/ATCC NSCLC; 99.8% in the experiment with 786-0 renal; 114% with COLO 205 colon; 105% with DU-145 prostate; 95.8% with K-562 leukemia; 105% in the experiment on MALME-3M melanoma. For the same compound, the growth with MDA-MB-231 breast is 92%; in the experiment with RXF 393 renal, 106%; with SF-268 CNS, 96.4%; with SF-295 CNS it was 102%; in the experiment on SF-539 CNS, 102%; with UACC-257 melanoma, 99.9%. In addition, the values for the growth in the experiment on M14 melanoma and in the experiment with HCT-15 colon were 103% and 108%, respectively.
For the compound `O=C(Nc1ccc(F)cc1F)c1cc(Br)ccc1O`, the growth is -12.6% (active) with NCI-H23 lung; 0.898% (active) in the experiment with NCI-H322M lung; -8.56% (active) in the experiment on HOP-62 NSCLC; 4.52% (active) with NCI-H460 lung; -25.6% (active) with HOP-92 NSCLC; -12.2% (active) with NCI-H522 lung. Further, the growth in the experiment with A549/ATCC NSCLC was 5.78% (active); in the experiment with 786-0 renal it was 3.19% (active); with COLO 205 colon it was 7.66% (active); in the experiment with DU-145 prostate, 13.2%; in the experiment on K-562 leukemia, 4.71% (active); with MALME-3M melanoma, -30.1% (active). Further, the growth with MDA-MB-231 breast was -29.9% (active); in the experiment on RXF 393 renal, -5.34% (active); with SF-268 CNS, 7.16% (active); in the experiment on SF-295 CNS, -24.5% (active); in the experiment on SF-539 CNS, 4.41% (active); in the experiment with UACC-257 melanoma it was -15% (active). For the same compound, the figures for the growth in the experiment with M14 melanoma and in the experiment with HCT-15 colon were 7.28% (active) and 9.98% (active), respectively.
For the compound `COc1ccc(Cn2c(Br)c3c(c2Br)-c2nc(NC(=O)c4ccc(OC)cc4)sc2CC3)cc1`, the growth is 81.3% with NCI-H23 lung; 56.4% with NCI-H322M lung; 68.6% in the experiment on HOP-62 NSCLC; 77.4% in the experiment with NCI-H460 lung; 50.6% with HOP-92 NSCLC; 72% in the experiment on NCI-H522 lung. Further, the growth in the experiment with A549/ATCC NSCLC was 79.7%; in the experiment with 786-0 renal it was 61.8%; with COLO 205 colon, 103%; with DU-145 prostate it was 78%; in the experiment with K-562 leukemia, 79.2%; with MALME-3M melanoma it was 4.4% (active). Further, the growth was 52.6% in the experiment with MDA-MB-231 breast; 57% in the experiment on RXF 393 renal; 72% in the experiment with SF-268 CNS; 57.7% in the experiment with SF-295 CNS; 52.1% in the experiment on SF-539 CNS; 78.5% in the experiment on UACC-257 melanoma. Besides, the growth was 80.4% in the experiment on M14 melanoma and 92.8% in the experiment with HCT-15 colon.
On to `Cc1ccc2nc(NC(=O)CSC(=S)N3CCN(c4ccccc4)CC3)sc2c1`, for which the growth was 83.7% in the experiment with NCI-H23 lung; 92.9% in the experiment with NCI-H322M lung; 105% in the experiment on HOP-62 NSCLC; 112% in the experiment on NCI-H460 lung; 82.6% with HOP-92 NSCLC; -81.8% (active) in the experiment with NCI-H522 lung. Further, the growth in the experiment on A549/ATCC NSCLC is 94.6%; with 786-0 renal, 103%; in the experiment with COLO 205 colon, 116%; in the experiment with DU-145 prostate, 112%; in the experiment with K-562 leukemia, 95.7%; with MALME-3M melanoma, 105%. The growth with MDA-MB-231 breast was 101%; in the experiment with RXF 393 renal it was 108%; in the experiment with SF-268 CNS it was 101%; in the experiment on SF-295 CNS, 104%; in the experiment with SF-539 CNS, 104%; in the experiment with UACC-257 melanoma it was 108%. In addition, the growth in the experiment on M14 melanoma is 97.8%; in the experiment with HCT-15 colon, 97%.
As to `COc1ccc(C2C3=C(COC3=O)N(CCO)c3cc4c(cc32)OCCO4)cc1` (stereo not given), the growth in the experiment on NCI-H23 lung is 97.2%; in the experiment on NCI-H322M lung, 125%; with HOP-62 NSCLC it was 80.4%; in the experiment with NCI-H460 lung, 77.4%; in the experiment on HOP-92 NSCLC, 102%; with NCI-H522 lung, 58.2%. The growth was 76.6% with A549/ATCC NSCLC; 87.5% with 786-0 renal; 84.2% with COLO 205 colon; 106% in the experiment on DU-145 prostate; 53.1% in the experiment with K-562 leukemia; 103% with MALME-3M melanoma. Further, the growth in the experiment with MDA-MB-231 breast is 91.2%; in the experiment with RXF 393 renal, 75.5%; in the experiment with SF-268 CNS, 86.5%; with SF-295 CNS, 55.8%; in the experiment with SF-539 CNS, 83.1%; with UACC-257 melanoma, 69%. In addition, the growth was 77.7% in the experiment on M14 melanoma and 65.6% with HCT-15 colon.
For the compound `O=c1oc2ccc(I)cc2c(=O)n1-c1ccc(I)cc1F`, the growth in the experiment with NCI-H23 lung was 4.94% (active); in the experiment with NCI-H322M lung it was 7.17% (active); in the experiment on HOP-62 NSCLC it was -8.24% (active); in the experiment with NCI-H460 lung, 0.977% (active); in the experiment on HOP-92 NSCLC, -10.4% (active); in the experiment with NCI-H522 lung, -16.1% (active). For the same compound, the growth with A549/ATCC NSCLC is 6.24% (active); with 786-0 renal it was 2.44% (active); in the experiment with COLO 205 colon it was 44.5%; in the experiment on DU-145 prostate, 15.8%; in the experiment with K-562 leukemia, 5.58% (active); with MALME-3M melanoma it was -27.7% (active). Moreover, the growth was -9.68% (active) in the experiment on MDA-MB-231 breast; -3.51% (active) in the experiment on RXF 393 renal; 8.4% (active) in the experiment on SF-268 CNS; -56.6% (active) in the experiment with SF-295 CNS; 2.15% (active) with SF-539 CNS; -20.3% (active) in the experiment with UACC-257 melanoma. The results for the growth with M14 melanoma and in the experiment with HCT-15 colon were -2.96% (active) and 2% (active), respectively.

The values above are taken from PubChem BioAssay (NCI).
